“And” between values parts separate entries of the source, which are not always exact repeats. Equal entries are not always repeated. Records with an inconclusive call do not appear. More than one record can exist for a structure, and the calls need not agree. The source made the active and inactive calls. The call rests on the fitted dose curve; in most records, active means well fitted activation curve with a large enough effect in the repeat runs; inconclusive means weak or mixed curves, or effect the other way; inactive means no such curve, though single readings can be large or run the other way.
molecular target: Estrogen receptor (Homo sapiens) (UniProt P03372); assay: qHTS assay to identify small molecule agonists of the estrogen receptor alpha (ER-alpha) signaling pathway using the BG1 cell line (AID 743079); conditions: BG1Luc4E2 cells, ERE-luciferase agonist, 22 h; series mostly up to 70.3 µM; activation: at the top concentration; further: nearly all actives have a fitted effect of over 20% in size
On the % scale 0 is the no-effect control and ±100 the full control effect; potency means the concentration at half of the fitted maximal effect.

Chain of Estrogen receptor (Homo sapiens) (P03372 whole entry, looked up): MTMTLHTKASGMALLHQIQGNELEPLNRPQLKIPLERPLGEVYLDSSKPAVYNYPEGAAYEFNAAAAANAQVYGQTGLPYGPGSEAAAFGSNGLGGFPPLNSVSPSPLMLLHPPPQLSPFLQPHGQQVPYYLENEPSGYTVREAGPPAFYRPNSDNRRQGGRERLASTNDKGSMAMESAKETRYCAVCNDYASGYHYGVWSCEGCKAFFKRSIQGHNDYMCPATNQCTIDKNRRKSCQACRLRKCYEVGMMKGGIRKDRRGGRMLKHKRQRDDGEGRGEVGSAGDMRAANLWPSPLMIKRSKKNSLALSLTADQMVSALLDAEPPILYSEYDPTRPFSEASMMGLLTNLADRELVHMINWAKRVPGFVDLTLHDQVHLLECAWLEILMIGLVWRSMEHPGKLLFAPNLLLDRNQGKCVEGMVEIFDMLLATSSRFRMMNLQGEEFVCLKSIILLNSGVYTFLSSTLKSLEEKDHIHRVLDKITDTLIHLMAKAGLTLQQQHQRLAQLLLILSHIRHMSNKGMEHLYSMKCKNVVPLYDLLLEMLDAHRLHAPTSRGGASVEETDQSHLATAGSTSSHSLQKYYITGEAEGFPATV

| SMILES | activation | Potency |
| --- | --- | --- |
| O=[N+]([O-])c1cc(Cl)c(Cl)cc1Cl | 2.54% (inactive) | – |
| CC(C)(C)NCC(O)c1ccccc1Cl (configuration not stated) | 14.1% (inactive) | – |
| O=C([O-])c1ccccn1.O=C([O-])c1ccccn1.O=C([O-])c1ccccn1.[Cr+3] | -2.46% (inactive) | – |
| CCSCc1ccccc1OC(=O)NC | 3.36% (inactive) | – |
| C=CCOC(=O)C(C)(C)OC(=O)c1cc(-n2c(=O)cc(C(F)(F)F)n(C)c2=O)ccc1Cl | -5.4% (inactive) | – |
| CC(O)CN1CCN(CC(=O)[O-])CCN(CC(=O)[O-])CCN(CC(=O)[O-])CC1.[Gd+3] (configuration not stated) | – | inactive and 5.31 µM (active) |
| CCCN(CCC)c1c([N+](=O)[O-])cc(C(C)C)cc1[N+](=O)[O-] | – | inactive |
| Nc1c(Br)cc(Br)c2c1C(=O)c1ccccc1C2=O | 17.7% [at 32.5 µM] (inactive) | – |
| O=P(OCC(Br)CBr)(OCC(Br)CBr)OCC(Br)CBr (configuration not stated) | -18.9% (inactive) | – |
| C=C(Cl)Cl | 2.68% [at 95 µM] (inactive) | – |
| SCc1ccccc1 | – | 62.9 µM (active) |
| CCCC[N+]1(C)[C@@H]2CC(OC(=O)[C@H](CO)c3ccccc3)C[C@H]1[C@@H]1O[C@@H]12 (some centres not stated) | 1.55% (inactive) | – |
| CN1CC[C@]23c4c5ccc(O)c4O[C@H]2[C@@H](O)CC[C@H]3[C@H]1C5 | 0.156% (inactive) | – |
| N#CC(C#N)=C(C#N)C#N | -2.63% [at 95 µM] (inactive) | – |
| CCCC(C)(COC(N)=O)COC(=O)NC(C)C (configuration not stated) | – | inactive |
| C=CCOCC1CO1 (configuration not stated) | -0.464% (inactive) | – |
| COCc1cnc(C2=NC(C)(C(C)C)C(=O)N2)c(C(=O)O)c1 (configuration not stated) | 1.65% (inactive) | – |
| CN[C@@H](C)[C@H](O)c1ccccc1 | – | 26.6 µM (active) |
| COc1cc(CC(C)N)c(OC)cc1Br (configuration not stated) | – | inactive |

| SMILES | activation | Potency |
| --- | --- | --- |
| OCCSSCCO | -9.31% (inactive) | – |
| CCCCCBr | -1.18% [at 95 µM] (inactive) | – |
| Cc1ccc2c(C)cccc2c1 | -9.62% (inactive) | – |
| CCCCC(CC)CO[N+](=O)[O-] (configuration not stated) | 11.5% (inactive) | – |
| COC(=O)C1(O)c2ccccc2-c2ccccc21 | -0.127% (inactive) | – |
| CCC[N+](CCC)(CCC)CCC | -2.45% (inactive) | – |
| CN(C1CCCCC1)C1CCCCC1 | 4.62% (inactive) | – |
| CCNC(=O)NC(=O)/C(C#N)=N/OC | -6.02% (inactive) | – |
| C=C(C)C(=O)OCCCCOC(=O)C(=C)C | -5.06% (inactive) | – |
| CCCSP(=S)(OCC)Oc1ccc(SC)cc1 (configuration not stated) | 14.3% (inactive) | – |
| CCCBr | -4.45% (inactive) | – |
| CC(C)c1ccc(OP(=O)(Oc2ccc(C(C)C)cc2)Oc2ccc(C(C)C)cc2)cc1 | – | 2.75 µM (active) and 6.85 µM (active) |
| CCCC1CCCCN1 (configuration not stated) | -1.7% (inactive) | – |
| Clc1ccccc1 | -13.9% (inactive) | – |
| C[N+](C)(C)CC1CO1 (configuration not stated) | -1.49% (inactive) | – |
| CCCC[N+](CCCC)(CCCC)CCCC | -1.42% (inactive) | – |
| CCC1(CC)C(=O)NC(=O)NC1=O | 2.73% (inactive) | – |
| CCOP(=S)(S)OCC | -1.73% [at 95 µM] (inactive) | – |

From PubChem BioAssay (Tox21)
